About 79,000 compounds went through this panel and 15% of them were active in at least one assay; those are over-represented in the sample as a whole. Unmarked numbers belong to inactive results. The source made the active and inactive calls. Rule as the data show it: active = growth inhibition above about 70%; inactive = the rest.
Assays:
[1] = NCI Yeast Anticancer Drug Screen. Data for the rad50 strain (AID 155);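 also: 0% = growth of vehicle-only cultures of the same strain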; conditions: S. cerevisiae rad50 strain growth inhibition; at 50.0 µM; hits give high values
Method in brief: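 Yeast carrying a defined DNA repair defect were exposed to test compounds, and growth was compared with vehicle-treated controls to give percent inhibition.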

[2] = NCI Yeast Anticancer Drug Screen. Data for the mec2-1 strain (AID 157); conditions: S. cerevisiae mec2-1 strain, at 50.0 µM, hits give high values
Method in brief: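 Compounds were applied to mec2-1 yeast cells. Their growth was then compared with that of vehicle-treated cultures to give growth inhibition.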

[3] = NCI Yeast Anticancer Drug Screen. Data for the sgs1 mgt1 strain (AID 161);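 also: 0% = growth of cultures given vehicle only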; conditions: S. cerevisiae sgs1 mgt1 strain, at 50.0 µM, hits give high values
Method in brief: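 Growth of a repair-deficient yeast mutant was monitored after compound treatment and expressed as inhibition relative to vehicle-treated cultures.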

[4] = NCI Yeast Anticancer Drug Screen. Data for the cln2 rad14 strain (AID 165);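 also: 0% = growth equal to vehicle treated cultures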; conditions: S. cerevisiae cln2 rad14 strain, at 50.0 µM, hits give high values
Method in brief: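 Strain: cln2 rad14 yeast, altered in cell cycle control and DNA damage repair. Read-out: growth inhibition vs vehicle.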

[5] = NCI Yeast Anticancer Drug Screen. Data for the bub3 strain (AID 167); conditions: S. cerevisiae bub3 mutant strain, at 50.0 µM, hits give high values
Method in brief: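 Compounds were applied to a genetically altered yeast strain carrying a cell-cycle control defect. Growth inhibition was scored against vehicle-treated controls.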

[6] = NCI Yeast Anticancer Drug Screen. Data for the mlh1 rad18 strain (AID 175); conditions: S. cerevisiae mlh1 rad18 strain growth inhibition; at 50.0 µM; hits give high values
Method in brief: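 A repair-deficient yeast strain is exposed to test compound, and growth is scored relative to vehicle-treated controls.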

| Compound | growth inhibition [1] | growth inhibition [2] | growth inhibition [3] | growth inhibition [4] | growth inhibition [5] | growth inhibition [6] |
| --- | --- | --- | --- | --- | --- | --- |
| CCCCCCCCCC[C@@H](OC(C)=O)[C@@H]1CC[C@@H]([C@@H]2CC[C@@H]([C@@H](O)CC#C/C=C/CCCCCCC[C@@]3(Sc4ccccc4)C[C@H](C)OC3=O)O2)O1 | -27.9% | -8.2% | -16.1% | 4.25% | -15.3% | -12.1% |
| Nc1nc2c(-c3ccc([N+](=O)[O-])cc3)nnn2c2cccc(Cl)c12 | -9.7% | -15.8% | -18.4% | 4.85% | -32.5% | -14.7% |
| COc1ccc(Br)c(C=O)c1NC(C)=O | 22.7% | 11.4% | 38.1% | -1.3% | -8.25% | -4.1% |
| CCOCC(=O)NC1Cc2cc(OC)c(OC)cc2C1O (stereo not drawn) | -29.8% | -6.2% | 0.1% | -17.1% | 2.15% | 15.6% |
| CCCCCCCCCCCCCCCCOC(=O)/C=C/c1ccccc1 | -8.35% | -2.35% | -7.45% | -8.55% | -12.3% | 9.1% |
| CC(=O)Oc1ccccc1/C=C1/C=C(c2ccccc2)OC1=O | 6.4% | -7.55% | -0.55% | -39.1% | -16.8% | 0.2% |
| O=Cc1c(CO)cc(O)c(O)c1O | -12.4% | -0.1% | 16.1% | -30.6% | 2.9% | 6.55% |
| CN(C)c1ccc(N=Nc2ccc(S(=O)(=O)O)cc2)cc1.CN(C)c1ccc(N=Nc2ccc(S(=O)(=O)O)cc2)cc1.[NH-]C1CCCCC1[NH-].[Pt+2] | 24.2% | 7.1% | 10.3% | -9.15% | 15.6% | 3.55% |
| O.O.[Cu+2].[Cu+2].[NH-]CCC(=O)[N-]C(Cc1cnc[nH]1)C(=O)O.[NH-]CCC(=O)[N-]C(Cc1cnc[nH]1)C(=O)O (stereo not drawn) | -26.1% | 5.8% | 0.95% | 31.8% | 6.35% | 11.8% |
| Cc1[nH]c(=O)c2oc3cc4ccccc4cc3c2c1C(=O)O | -14.6% | -29.9% | -24.1% | -44.1% | -30.7% | -19.1% |
| O=C(c1ccccc1)N(N=C(c1ccc([N+](=O)[O-])cc1)c1ccc([N+](=O)[O-])cc1)c1ccccc1 | 24.7% | 15.1% | -6.6% | -5.9% | 5% | 10.6% |
| COc1cc2c(cc1OC)-c1cc3ccc(OC)c(OC)c3c[n+]1CC2 | -8.55% | -21.8% | 23.6% | -14.1% | -9.45% | -4.35% |
| CCCNC(=O)Nc1ccccc1OCC | -3.6% | -5.55% | -8.6% | -68% | 13.2% | -5.25% |
| N[C@H](CCC(=O)NCP(=O)(O)O)C(=O)O | -43.7% | -42.6% | -44.7% | -7.1% | -10.8% | -41.1% |
| Nc1ccc2[nH]cc(CCC(=O)O)c2c1 | -11.8% | -6.95% | -4.45% | -11.6% | -60.6% | 18.5% |
| C/C(=N\NC(=O)c1cccnc1)c1cccc(/C(C)=N/NC(=O)c2cccnc2)n1.CC(=O)[O-].CC(=O)[O-].[Zn+2] | -5.45% | 5.15% | -2.6% | -15.2% | -6.1% | -4% |
| CC(=O)Nc1ncc(Br)s1 | 6.75% | 6.05% | -18.4% | -13.8% | -9.4% | 5.3% |
| CC(=O)Nc1cccc(S(=O)(=O)c2cccc(NC(C)=O)c2)c1 | -9.8% | -10.1% | -7.55% | -66.5% | 8.1% | -10.3% |
| O=C(NC(Cc1cnc[nH]1)C(=O)N1CCCC1)C1CCCC1 (stereo not drawn) | -22.4% | -20.4% | 13.7% | 6.2% | 0.9% | -14.3% |

| Compound | growth inhibition [1] | growth inhibition [2] | growth inhibition [3] | growth inhibition [4] | growth inhibition [5] | growth inhibition [6] |
| --- | --- | --- | --- | --- | --- | --- |
| CCN1CCC(CC(c2ccccc2)c2ccccc2)C1 (stereo not drawn) | 19.4% | -6.75% | 34.2% | -4.95% | 10.1% | 7% |
| COC(=O)C1(C(=O)OC)O[C@@H](c2ccccc2)[C@H]2C(=O)N(C)C(=O)[C@H]21 | 7.05% | 0.9% | 7.45% | 8.8% | -1.1% | 13.8% |
| CC(=O)/C(=C/c1ccco1)CC(=O)O | -15.1% | -22.1% | -12.9% | 4.05% | -18.4% | -5% |
| Oc1c2c(c3cccc4cccc1c43)=Nc1ccccc1S2 | 0.25% | 3.2% | 6.4% | -23.6% | 3.3% | 7.1% |
| CS(=O)(=O)OCC(=O)NCCCCNC(=O)COS(C)(=O)=O | -12.4% | 2.7% | 4.55% | -29.5% | 7.45% | 10.3% |
| CC1=C(/C=C/C(O)CC(O)(C(F)(F)F)C(F)(F)F)C(C)(C)CCC1 (stereo not drawn) | 38% | 20.8% | 18.9% | 43.2% | 17% | 63.1% |
| COc1ccc(-n2c(=O)c(N=Nc3ccccc3)c(O)n(-c3ccccc3OC)c2=S)cc1 | 39.5% | -13.6% | 40.5% | -13.7% | 8.95% | 15.3% |
| Oc1ccc(Cl)cc1/C=N\N=C\c1cc(Cl)ccc1O | -50.3% | -1.1% | 5.75% | -36.1% | 3.15% | 8.85% |
| Cc1ccc(S(=O)(=O)N2CCCSCCN(S(=O)(=O)c3ccc(C)cc3)CCCSCC2)cc1 | -0.25% | -32.5% | -30.2% | -9.4% | -28.6% | -24.4% |
| COc1cc(NCCCCCN2C(=O)c3ccccc3C2=O)c2ncccc2c1 | 13.9% | 13.2% | 17.4% | 11% | 10.7% | 0.1% |
| Nc1ccccc1C(=O)N/N=C/c1cccnc1 | 11.1% | -21.3% | 17.7% | 9.45% | 13.2% | -16.6% |
| CC(C)(C)C1CCC(C(=O)c2ccccc2)CC1 (stereo not drawn) | -7.75% | -4.05% | -0.75% | -45.3% | -28.6% | 1.7% |
| C=CS(=O)(=O)c1ccc(Nc2cc(S(=O)(=O)O)c(N)c3c2C(=O)c2ccccc2C3=O)cc1 | -20.2% | -30.9% | -4.1% | 2.9% | -19.3% | -36.1% |
| CC(=O)O[C@H]1CC[C@@]2(C)[C@@H](CC[C@@H]3[C@@H]2CC(=O)[C@@]2(C)[C@H]3C[C@@H]3CC(C)=CC(=O)[C@@H]32)C1 | 48.2% | -7.55% | 28.6% | -20.6% | -34.9% | 28% |
| O=S(=O)(Cc1ccccc1)CC(Br)CBr (stereo not drawn) | 82.9% (active) | 97.2% (active) | 96.1% (active) | 27.4% | 95.2% (active) | 97.2% (active) |
| CCCCOC(=O)c1ccc(OCCCC)cc1 | 23.6% | 19.6% | 16.6% | 13.2% | 10.5% | 17.8% |
| CCOC(=O)CSCCC(=O)OC | -1.3% | 3.1% | -0.8% | -5.5% | -0.05% | 1.35% |
| CC1OC(C)(CCc2ccccc2)OC1C (stereo not drawn) | 0.4% | -46.8% | 11.7% | -12.2% | -21.6% | -8% |
| CC(=O)Nc1ccc2c(c1)Cc1cc(NC(C)=O)c(Cl)cc1-2 | 3.15% | 11.9% | -1.45% | 7.95% | -2.35% | -1.2% |
